These results are taken from paper PMC7862700, “An all-to-all approach to the identification of sequence-specific readers for epigenetic DNA modifications on cytosine”.

Test in all cases: DAPPL (digital affinity profiling via proximity ligation, sequencing); 10 mM Tris-HCl pH 7.5, 50 mM NaCl, 1 mM DTT, 4% glycerol, room temperature, 30 min; GST-TFs on glutathione beads, 16-mer random dsDNA library, 0.1% formaldehyde crosslink after washing; high values mean tight binding
Holding throughout (conditions): protein: recombinant; tags: N-terminal GST; dsDNA, one strand shown

One assay has as its target T1, FLI1 (Homo sapiens, UniProt Q01543 1-452).
T1 sequence: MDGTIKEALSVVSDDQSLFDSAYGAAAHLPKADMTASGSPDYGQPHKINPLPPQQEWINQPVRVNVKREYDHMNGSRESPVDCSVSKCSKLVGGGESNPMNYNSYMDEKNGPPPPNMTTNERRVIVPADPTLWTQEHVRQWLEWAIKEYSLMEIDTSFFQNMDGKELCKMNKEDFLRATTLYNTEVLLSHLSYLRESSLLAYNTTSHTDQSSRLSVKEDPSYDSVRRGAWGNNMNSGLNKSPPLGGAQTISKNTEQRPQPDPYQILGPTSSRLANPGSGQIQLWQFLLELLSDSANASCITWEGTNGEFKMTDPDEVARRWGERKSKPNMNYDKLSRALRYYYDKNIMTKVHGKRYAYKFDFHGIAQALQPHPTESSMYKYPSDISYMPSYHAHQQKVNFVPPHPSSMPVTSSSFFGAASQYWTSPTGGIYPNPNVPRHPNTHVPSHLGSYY
Summed up:
(§1)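 Human transcription factors fused to GST were expressed in yeast, captured on glutathione beads, given DNA barcodes and pooled with a GST-only negative control. Pools were incubated with 200 nmole of a 16-mer random double-stranded DNA library in Tris/NaCl/DTT/glycerol buffer at room temperature for 30 min. They were then washed, crosslinked with 0.1% formaldehyde, proximity-ligated (BsaI/T4 ligase, 1 h, 37 °C), PCR-amplified and sequenced on an Illumina NextSeq500. Binding signal is each 6-mer's read frequency for a factor divided by its frequency for the GST control.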

The target of another assay is T2, ELK1 (Homo sapiens, UniProt P19419 1-428).
T2 sequence: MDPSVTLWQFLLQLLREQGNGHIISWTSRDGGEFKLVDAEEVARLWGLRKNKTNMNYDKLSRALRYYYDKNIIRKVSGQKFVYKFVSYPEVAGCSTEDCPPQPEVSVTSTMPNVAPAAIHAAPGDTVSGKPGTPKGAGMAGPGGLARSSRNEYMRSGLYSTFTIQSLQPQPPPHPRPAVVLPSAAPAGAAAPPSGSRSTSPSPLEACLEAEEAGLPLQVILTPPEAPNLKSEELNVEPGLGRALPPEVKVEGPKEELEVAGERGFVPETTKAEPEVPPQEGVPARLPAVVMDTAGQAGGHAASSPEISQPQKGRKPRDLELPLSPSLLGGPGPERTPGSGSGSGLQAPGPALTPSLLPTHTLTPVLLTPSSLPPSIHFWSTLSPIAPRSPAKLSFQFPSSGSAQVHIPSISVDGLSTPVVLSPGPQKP
Summed up: as §1

The target in another assay is T3, GABPA (Homo sapiens, UniProt Q06546 1-454).
T3 sequence: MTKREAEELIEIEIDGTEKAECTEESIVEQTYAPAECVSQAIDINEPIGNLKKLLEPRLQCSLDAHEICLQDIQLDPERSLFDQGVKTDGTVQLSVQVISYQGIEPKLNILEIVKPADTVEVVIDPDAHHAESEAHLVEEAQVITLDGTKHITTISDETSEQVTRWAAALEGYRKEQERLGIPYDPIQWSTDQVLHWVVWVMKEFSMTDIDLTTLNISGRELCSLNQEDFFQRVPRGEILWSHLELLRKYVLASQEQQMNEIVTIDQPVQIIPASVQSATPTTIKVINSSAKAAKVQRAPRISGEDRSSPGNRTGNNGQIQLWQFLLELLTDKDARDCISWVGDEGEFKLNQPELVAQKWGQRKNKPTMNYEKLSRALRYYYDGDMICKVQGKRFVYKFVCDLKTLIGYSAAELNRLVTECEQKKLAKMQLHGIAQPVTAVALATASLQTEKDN
Put shortly:
as §1

The target of a further assay is T4, ERG (Homo sapiens, UniProt P11308 1-479).
T4 sequence: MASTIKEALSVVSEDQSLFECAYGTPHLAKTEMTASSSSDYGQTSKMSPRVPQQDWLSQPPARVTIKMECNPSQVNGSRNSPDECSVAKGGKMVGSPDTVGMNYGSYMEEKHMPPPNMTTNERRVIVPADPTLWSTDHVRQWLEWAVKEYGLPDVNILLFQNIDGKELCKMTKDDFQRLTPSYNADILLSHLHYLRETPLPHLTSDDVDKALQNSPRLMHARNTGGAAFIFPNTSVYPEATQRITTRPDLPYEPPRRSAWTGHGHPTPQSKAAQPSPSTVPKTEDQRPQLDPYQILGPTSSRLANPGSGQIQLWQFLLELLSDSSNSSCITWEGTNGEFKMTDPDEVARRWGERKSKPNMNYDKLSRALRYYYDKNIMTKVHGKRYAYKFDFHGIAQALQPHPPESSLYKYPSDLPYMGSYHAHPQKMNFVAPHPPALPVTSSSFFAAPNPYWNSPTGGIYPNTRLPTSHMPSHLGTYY
Summed up: as §1

The target of another assay is ELF1 (Homo sapiens, UniProt P32519 1-619). Put shortly:
as §1

The next assay concerns the target T5, ELK3 (Homo sapiens, UniProt P41970 1-407).
T5 sequence: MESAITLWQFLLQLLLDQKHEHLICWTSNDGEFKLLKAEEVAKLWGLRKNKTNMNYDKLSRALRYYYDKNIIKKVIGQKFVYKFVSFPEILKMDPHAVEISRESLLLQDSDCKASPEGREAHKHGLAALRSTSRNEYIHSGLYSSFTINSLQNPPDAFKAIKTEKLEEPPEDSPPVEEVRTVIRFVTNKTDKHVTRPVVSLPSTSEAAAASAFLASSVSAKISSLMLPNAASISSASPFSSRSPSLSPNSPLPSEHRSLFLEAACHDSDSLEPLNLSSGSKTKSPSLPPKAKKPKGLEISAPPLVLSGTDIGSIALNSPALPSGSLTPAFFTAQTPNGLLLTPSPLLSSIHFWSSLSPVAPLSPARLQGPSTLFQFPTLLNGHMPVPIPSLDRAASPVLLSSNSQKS
Put shortly: as §1

A further assay concerns the target ELF4 (Homo sapiens, UniProt Q99607 1-663). Put shortly: as §1
Another assay has as its target T6, ELK4 (Homo sapiens, UniProt P28324-2 1-405).
T6 sequence: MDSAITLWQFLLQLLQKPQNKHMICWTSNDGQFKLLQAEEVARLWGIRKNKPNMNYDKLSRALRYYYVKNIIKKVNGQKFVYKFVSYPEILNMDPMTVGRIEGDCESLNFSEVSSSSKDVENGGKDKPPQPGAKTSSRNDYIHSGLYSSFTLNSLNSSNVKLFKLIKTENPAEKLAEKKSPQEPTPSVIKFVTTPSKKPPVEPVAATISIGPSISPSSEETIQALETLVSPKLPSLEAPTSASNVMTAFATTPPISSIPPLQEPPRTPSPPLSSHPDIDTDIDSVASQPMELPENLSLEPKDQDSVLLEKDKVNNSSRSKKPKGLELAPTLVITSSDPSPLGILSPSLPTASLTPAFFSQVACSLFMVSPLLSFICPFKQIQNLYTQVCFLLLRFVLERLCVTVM
Summed up: as §1

A further assay concerns the target T7, ETV2 (Homo sapiens, UniProt O00321 1-342).
T7 sequence: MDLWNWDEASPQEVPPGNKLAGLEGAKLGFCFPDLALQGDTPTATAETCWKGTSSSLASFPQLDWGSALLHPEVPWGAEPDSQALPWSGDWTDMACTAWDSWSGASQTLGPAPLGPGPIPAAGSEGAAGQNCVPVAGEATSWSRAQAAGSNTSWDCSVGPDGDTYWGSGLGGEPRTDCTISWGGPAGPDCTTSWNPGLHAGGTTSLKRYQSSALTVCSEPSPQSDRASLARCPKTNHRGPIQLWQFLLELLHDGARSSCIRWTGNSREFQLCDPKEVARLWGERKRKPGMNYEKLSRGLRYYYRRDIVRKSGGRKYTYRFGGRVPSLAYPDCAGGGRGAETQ
Summed up: as §1

The target of the next assay is T8, ETV3L (Homo sapiens, UniProt Q6ZN32 1-361).
T8 sequence: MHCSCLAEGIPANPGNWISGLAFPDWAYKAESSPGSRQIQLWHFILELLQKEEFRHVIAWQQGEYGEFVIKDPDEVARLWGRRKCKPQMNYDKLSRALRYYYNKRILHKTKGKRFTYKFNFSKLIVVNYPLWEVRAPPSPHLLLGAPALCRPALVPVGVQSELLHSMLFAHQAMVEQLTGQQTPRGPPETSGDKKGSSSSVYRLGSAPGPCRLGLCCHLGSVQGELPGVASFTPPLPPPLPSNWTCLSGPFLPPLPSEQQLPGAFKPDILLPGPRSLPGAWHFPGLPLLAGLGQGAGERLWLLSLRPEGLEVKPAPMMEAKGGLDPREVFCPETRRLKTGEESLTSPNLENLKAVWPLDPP
Put shortly:
as §1

A further assay addresses T9, ETV7 (Homo sapiens, UniProt Q9Y603 1-341).
T9 sequence: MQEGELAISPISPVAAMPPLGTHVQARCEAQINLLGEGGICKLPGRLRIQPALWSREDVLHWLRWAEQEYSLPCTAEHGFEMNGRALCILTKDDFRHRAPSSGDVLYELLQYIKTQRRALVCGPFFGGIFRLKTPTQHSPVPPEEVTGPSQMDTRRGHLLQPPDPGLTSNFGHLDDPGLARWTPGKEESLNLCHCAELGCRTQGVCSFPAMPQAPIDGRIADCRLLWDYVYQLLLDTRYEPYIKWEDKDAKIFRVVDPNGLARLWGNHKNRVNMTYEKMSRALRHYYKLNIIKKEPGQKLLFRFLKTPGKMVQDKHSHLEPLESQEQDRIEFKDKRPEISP
Put shortly:
as §1

The next assay concerns the target T10, ETV3 (Homo sapiens, UniProt P41162-2 1-143).
T10 sequence: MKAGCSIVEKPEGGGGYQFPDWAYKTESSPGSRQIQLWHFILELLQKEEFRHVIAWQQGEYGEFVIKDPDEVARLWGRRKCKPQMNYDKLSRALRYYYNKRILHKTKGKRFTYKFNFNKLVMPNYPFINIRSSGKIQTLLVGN
Summed up: as §1

For the next assay, the target named is ETV6 (Homo sapiens, UniProt P41212 1-452). Summed up:
as §1

A further assay concerns the target T11, EHF (Homo sapiens, UniProt Q9NZC4 1-300).
T11 sequence: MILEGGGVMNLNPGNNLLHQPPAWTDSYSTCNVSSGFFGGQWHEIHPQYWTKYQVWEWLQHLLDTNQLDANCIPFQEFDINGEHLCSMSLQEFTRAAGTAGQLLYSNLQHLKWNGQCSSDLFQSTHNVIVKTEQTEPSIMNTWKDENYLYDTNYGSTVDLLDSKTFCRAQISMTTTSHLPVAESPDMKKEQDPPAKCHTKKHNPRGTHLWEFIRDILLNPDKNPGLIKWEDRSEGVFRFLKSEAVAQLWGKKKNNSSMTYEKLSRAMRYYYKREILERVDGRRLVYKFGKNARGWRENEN
Put shortly:
as §1

For another assay, the target named is T12, SPIC (Homo sapiens, UniProt Q8N5J4 1-248).
T12 sequence: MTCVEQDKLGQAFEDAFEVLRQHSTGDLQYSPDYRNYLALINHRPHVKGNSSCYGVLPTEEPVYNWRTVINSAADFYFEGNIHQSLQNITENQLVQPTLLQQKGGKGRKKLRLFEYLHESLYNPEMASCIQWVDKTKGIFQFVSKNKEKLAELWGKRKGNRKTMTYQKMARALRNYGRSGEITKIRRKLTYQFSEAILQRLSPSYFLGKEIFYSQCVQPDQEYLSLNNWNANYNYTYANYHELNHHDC
Put shortly:
as §1

ETV6, sequence (P41212 whole entry): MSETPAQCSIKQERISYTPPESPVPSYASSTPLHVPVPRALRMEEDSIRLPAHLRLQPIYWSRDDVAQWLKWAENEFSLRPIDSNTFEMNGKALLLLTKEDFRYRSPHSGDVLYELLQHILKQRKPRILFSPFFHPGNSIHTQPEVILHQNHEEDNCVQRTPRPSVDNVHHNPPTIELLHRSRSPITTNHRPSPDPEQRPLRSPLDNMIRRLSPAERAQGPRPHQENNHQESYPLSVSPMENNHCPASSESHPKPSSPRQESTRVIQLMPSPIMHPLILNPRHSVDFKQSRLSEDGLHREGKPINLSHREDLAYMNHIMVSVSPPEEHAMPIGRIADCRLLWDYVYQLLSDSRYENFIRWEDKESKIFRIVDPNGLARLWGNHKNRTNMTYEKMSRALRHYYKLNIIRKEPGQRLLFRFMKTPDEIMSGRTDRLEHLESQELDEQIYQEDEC
ELF1, sequence (P32519 whole entry): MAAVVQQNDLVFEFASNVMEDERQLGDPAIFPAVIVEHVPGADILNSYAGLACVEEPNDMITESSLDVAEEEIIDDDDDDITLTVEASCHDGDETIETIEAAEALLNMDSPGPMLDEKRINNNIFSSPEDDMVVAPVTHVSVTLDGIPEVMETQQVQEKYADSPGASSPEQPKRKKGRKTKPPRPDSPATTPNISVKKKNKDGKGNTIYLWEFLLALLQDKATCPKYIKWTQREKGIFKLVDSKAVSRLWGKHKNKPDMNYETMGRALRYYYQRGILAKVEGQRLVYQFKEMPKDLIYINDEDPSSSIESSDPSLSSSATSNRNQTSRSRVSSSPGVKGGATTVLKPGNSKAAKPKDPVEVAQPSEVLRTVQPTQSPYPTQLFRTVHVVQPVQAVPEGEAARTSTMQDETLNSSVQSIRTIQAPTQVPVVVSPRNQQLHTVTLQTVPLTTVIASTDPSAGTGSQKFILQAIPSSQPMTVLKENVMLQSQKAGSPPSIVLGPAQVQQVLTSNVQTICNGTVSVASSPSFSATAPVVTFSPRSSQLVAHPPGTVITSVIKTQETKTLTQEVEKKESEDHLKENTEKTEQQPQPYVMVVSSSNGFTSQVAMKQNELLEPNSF
ELF4, sequence (Q99607 whole entry): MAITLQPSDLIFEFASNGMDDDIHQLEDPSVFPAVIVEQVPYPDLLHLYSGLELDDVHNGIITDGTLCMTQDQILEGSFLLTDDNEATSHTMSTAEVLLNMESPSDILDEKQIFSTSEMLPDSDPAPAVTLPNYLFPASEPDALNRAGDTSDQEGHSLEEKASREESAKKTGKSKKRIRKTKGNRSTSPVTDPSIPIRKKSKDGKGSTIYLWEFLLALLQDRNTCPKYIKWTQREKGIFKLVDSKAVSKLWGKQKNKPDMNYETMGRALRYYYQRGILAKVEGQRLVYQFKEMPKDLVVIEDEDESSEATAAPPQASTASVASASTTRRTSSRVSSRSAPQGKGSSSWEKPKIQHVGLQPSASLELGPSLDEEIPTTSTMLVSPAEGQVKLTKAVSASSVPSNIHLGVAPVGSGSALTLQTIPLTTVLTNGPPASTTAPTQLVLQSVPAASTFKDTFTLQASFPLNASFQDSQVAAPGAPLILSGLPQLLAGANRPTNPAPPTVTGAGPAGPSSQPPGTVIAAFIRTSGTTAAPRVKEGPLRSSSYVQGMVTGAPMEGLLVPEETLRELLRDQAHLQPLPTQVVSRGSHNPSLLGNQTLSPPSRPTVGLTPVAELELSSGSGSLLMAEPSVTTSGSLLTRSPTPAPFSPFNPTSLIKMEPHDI

For the sequence CGCGGC, the binding signal was 1.1 fold enrichment (6-mer frequency, TF over GST control) with FLI1; 1.08 fold enrichment (6-mer frequency, TF over GST control) in the assay with ELK1; 1.15 fold enrichment (6-mer frequency, TF over GST control) with GABPA; 1.05 fold enrichment (6-mer frequency, TF over GST control) in the assay with ERG; 1.04 fold enrichment (6-mer frequency, TF over GST control) with ELF1; 1 fold enrichment (6-mer frequency, TF over GST control) with ELK3. Moreover, the binding signal is 1.15 fold enrichment (6-mer frequency, TF over GST control) in the assay with ELF4; 1.12 fold enrichment (6-mer frequency, TF over GST control) with ELK4; 1.01 fold enrichment (6-mer frequency, TF over GST control) in the assay with ETV2; 1.01 fold enrichment (6-mer frequency, TF over GST control) with ETV3L; 1.03 fold enrichment (6-mer frequency, TF over GST control) with ETV7; 1.04 fold enrichment (6-mer frequency, TF over GST control) with ETV3. Also, in the assay with ETV6, the binding signal is 1.15 fold enrichment (6-mer frequency, TF over GST control).

For GTGGCA, the binding signal with FLI1 was 1.05 fold enrichment (6-mer frequency, TF over GST control); with EHF it was 1.03 fold enrichment (6-mer frequency, TF over GST control); with ELK3 it was 1.04 fold enrichment (6-mer frequency, TF over GST control); in the assay with SPIC, 1.04 fold enrichment (6-mer frequency, TF over GST control); in the assay with ELK4, 1.04 fold enrichment (6-mer frequency, TF over GST control); in the assay with ETV2 it was 1.07 fold enrichment (6-mer frequency, TF over GST control). Besides, the binding signal in the assay with ETV3 was 1 fold enrichment (6-mer frequency, TF over GST control); with ETV6 it was 1.05 fold enrichment (6-mer frequency, TF over GST control).
